Source: PubChem BioAssay (NCATS)
“And” between values parts separate entries of the source, which are not always exact repeats. Equal entries are not always repeated. Values without a mark were called inactive. Inconclusive results are not listed. The source made the active and inactive calls. Unless noted, calls come from the whole dose curve; as a rule, active = well fitted curve in the direction sought with a large enough effect; inconclusive = small, poorly fitted or top-dose-only effect, or another doubt; inactive = no such curve, though single readings can be large; an effect the other way counts as inactive or inconclusive.

system: not listed separately; assay: S16 Schwann cell PMP22 intronic element firefly luciferase assay (AID 624032); conditions: S16 rat Schwann cells, PMP22 element FLuc, 24 h; series mostly up to 25.7 µM; activity change, negative = inhibition: at the top concentration;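 note: plate controls were DMSO for no effect and PTC124 positive control mean for full effect; nearly all actives have a fitted effect of over 30% in size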
Outline: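 Rat S16 Schwann cells stably carrying a PMP22 intronic element-driven Fluc reporter were seeded overnight, then exposed to compounds for 24 h at 37 °C. Luminescence was normalized to PTC124 (positive control) and DMSO (0% activity).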

SMILES | activity change, negative = inhibition
C[C@@H]1CCC[C@H](C)N1NC(=O)c1ccc(Cl)c(S(N)(=O)=O)c1 | -13.9%
O=C(Cc1cccs1)NC1C(=O)N2C(C(=O)[O-])=C(C[n+]3ccccc3)CSC12 (configuration not stated) | -4.32% [at 57.5 µM]

system: not listed separately; assay: S16 Schwann cell PMP22 intronic element beta-lactamase assay (AID 624044; calls by dose curve;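 note: 0% = DMSO and -100% = potassium clavulanate positive control; nearly all actives have a fitted effect of over 15% in size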); conditions: S16 rat Schwann cells, PMP22 element beta-lactamase FRET, 24 h; series mostly up to 17.1 µM; ratio activity, negative = inhibition: at the top concentration
Outline: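 Beta-lactamase reporter under a PMP22 intronic regulatory element in stable S16 rat Schwann cells; 24 h compound exposure. 460 nm blue signal normalized between DMSO (0%) and potassium clavulanate, with 535 nm FRET tracking viability; curves classed by r2 and response.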

SMILES | ratio activity, negative = inhibition
C[N+](C)(C)CC(O)CC(=O)O (configuration not stated) | -9.56% [at 38.3 µM]
CN(C)CC/C=C1\c2ccccc2CSc2ccccc21 | 3.24%
CC(C)N1CCN(c2ccc(OC[C@@H]3CO[C@@](Cn4cncn4)(c4ccc(Cl)cc4Cl)O3)cc2)CC1 | -19.1%
C[C@@H]1CCC[C@H](C)N1NC(=O)c1ccc(Cl)c(S(N)(=O)=O)c1 | 4.41%
O=C(Cc1cccs1)NC1C(=O)N2C(C(=O)[O-])=C(C[n+]3ccccc3)CSC12 (configuration not stated) | 1.77% [at 38.3 µM]

system: not listed separately; assay: qHTS assay for small molecule disruptors of the mitochondrial membrane potential - 1 hr assay (AID 651754; calls by dose curve; note: % is set by controls: 0 for no effect and ±100 for the full control effect; nearly all actives have a fitted effect of over 35% in size); conditions: series mostly up to 92.2 µM; ratio change, negative = depolarisation: at the top concentration
Outline: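 Mitochondrial potential in living HepG2 cells after 1 hr compound treatment at 37C was read with Mito-MPS dye added for a further 30 min. Red aggregate and green monomer fluorescence were measured; loss of potential leaves dye as cytoplasmic monomers.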

SMILES | ratio change, negative = depolarisation
C=C(C)[C@H]1CC=C(C)C(=O)C1 | 1.54%
C=CC(C)(O)CCC=C(C)C (configuration not stated) | 0.541%
COS(C)(=O)=O | 3.64%

system: not listed separately; assay: qHTS assay for small molecule disruptors of the mitochondrial membrane potential - 5 hr assay (AID 651755; calls by dose curve; note: % is set by controls: 0 for no effect and ±100 for the full control effect; nearly all actives have a fitted effect of over 40% in size); conditions: JC-1-type ratio dye; series mostly up to 92.2 µM; ratio change, negative = disruption: at the top concentration
Outline: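 Seed HepG2 overnight, add compound, incubate 5 hr at 37C and 5% CO2, stain 30 min with Mito-MPS, then measure monomer (490/535 nm) and aggregate (540/590 nm) fluorescence.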

SMILES | ratio change, negative = disruption
C=C(C)[C@H]1CC=C(C)C(=O)C1 | 0.504%
C=CC(C)(O)CCC=C(C)C (configuration not stated) | 2.9%
COS(C)(=O)=O | -0.325%

target: Tumor necrosis factor (Homo sapiens) (UniProt P01375); assay: qHTS assay to identify small molecules that stimulate Tumor Necrosis Factor-alpha (TNF-alpha) secretion (AID 651757; active = well fitted curve in the direction sought with a large enough effect in the signal ratio; the % refers to the signal ratio; note: 0% is about no effect); conditions: Human cells, HTRF 665/615 ratio; series mostly up to 92.2 µM; activation (TNF-alpha secretion): at the top concentration
Sequence (P01375 whole entry, looked up): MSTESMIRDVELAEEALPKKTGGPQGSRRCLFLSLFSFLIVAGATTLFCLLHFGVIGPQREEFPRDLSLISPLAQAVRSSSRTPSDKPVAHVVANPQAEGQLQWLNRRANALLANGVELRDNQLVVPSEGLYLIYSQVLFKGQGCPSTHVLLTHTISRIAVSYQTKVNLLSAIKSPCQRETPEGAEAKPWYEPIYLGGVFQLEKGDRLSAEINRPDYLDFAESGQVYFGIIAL
Outline: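 Secreted TNF-alpha quantified by TR-FRET sandwich of two labeled anti-TNF-alpha antibodies, incubated 3 hr at room temperature. Preceded by 17 hr, 37 C compound treatment of THP-1 cells at 3000 cells/well.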

SMILES | activation (TNF-alpha secretion)
C=C(C)[C@H]1CC=C(C)C(=O)C1 | 0.0663%
C=CC(C)(O)CCC=C(C)C (configuration not stated) | -0.174%
COS(C)(=O)=O | 1.36%

system: not listed separately; assay: qHTS assay for environmental chemicals that activate the Aryl hydrocarbon Receptor (AhR) signaling pathway (AID 651777); conditions: 1A2-DRE human hepatoma cells, luciferase, 24 h; active compounds read high; note: % of control where 0% means no effect; nearly all actives have a fitted effect of over 15% in size
Outline: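 Stable CYP1A2 promoter/DRE-luciferase human hepatoma line treated 24 hr; One-Glo luminescence, 30 min RT.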

SMILES | activation
C=C(C)[C@H]1CC=C(C)C(=O)C1 | -0.835% and 2.01%
C=CC(C)(O)CCC=C(C)C (configuration not stated) | -0.577% and 0.957%
COS(C)(=O)=O | -0.488%

target: Peroxisome proliferator-activated receptor alpha (Homo sapiens) (UniProt Q07869); assay: qHTS assay for small molecule agonists of the peroxisome proliferator-activated receptor alpha (PPARalpha) signaling pathway (AID 651778); conditions: PathHunter PPARalpha complementation, chemiluminescence, 6 h; active compounds read high; note: % of control where 0% means no effect
Sequence (Q07869 whole entry, looked up): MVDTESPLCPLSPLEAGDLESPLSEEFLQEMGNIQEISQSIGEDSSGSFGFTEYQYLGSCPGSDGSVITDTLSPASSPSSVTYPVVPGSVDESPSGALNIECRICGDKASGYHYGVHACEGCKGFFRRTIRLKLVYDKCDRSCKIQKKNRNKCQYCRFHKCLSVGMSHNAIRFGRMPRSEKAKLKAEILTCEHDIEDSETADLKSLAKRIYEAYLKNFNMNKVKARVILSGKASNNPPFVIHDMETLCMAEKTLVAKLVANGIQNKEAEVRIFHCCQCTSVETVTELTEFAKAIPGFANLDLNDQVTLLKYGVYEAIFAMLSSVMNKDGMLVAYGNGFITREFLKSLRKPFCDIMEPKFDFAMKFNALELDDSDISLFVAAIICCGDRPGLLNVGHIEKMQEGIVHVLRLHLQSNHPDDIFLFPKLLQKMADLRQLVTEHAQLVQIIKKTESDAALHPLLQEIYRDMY
Outline: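 Cells plated at 2,000/well and held overnight at 37 C, 5% CO2, then compound added by pin tool for 6 hr; after PathHunter detection reagent and 60 min at room temperature, chemiluminescence from enzyme complementation was read.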

SMILES | max response
C=C(C)[C@H]1CC=C(C)C(=O)C1 | -1.19% and -3.66%
C=CC(C)(O)CCC=C(C)C (configuration not stated) | -3.46% and 0.843%
COS(C)(=O)=O | 5.12%

system: not listed separately; assay: qHTS assay for small molecule agonists of the antioxidant response element (ARE) signaling pathway measured by Nrf2-dependant transcriptional activity (AID 720636; active = well fitted curve in the direction sought with a large enough effect in the repeat runs; an effect the other way counts as inactive or inconclusive;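 note: HepG2 cells with an ARE-driven luciferase reporter; % of control where 0% means no effect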); conditions: ARE-luc HepG2, Nrf2 luciferase reporter, 16 h; series mostly up to 92.4 µM; activation: at the top concentration
Outline: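 Reporter gene assay, HepG2 ARE-luc: 16 hr compound, 37 C, 5% CO2; read-out luciferase luminescence.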

SMILES | outcome | activation
C=C(C)[C@H]1CC=C(C)C(=O)C1 | inactive | –
C=CC(C)(O)CCC=C(C)C (configuration not stated) | inactive | –
COS(C)(=O)=O | – | 0.524%

system: not listed separately; assay: qHTS assay for small molecule antagonists of the retinoid-related orphan receptor gamma (ROR-gamma) signaling pathway - cell viability counter screen (AID 720652; active = well fitted curve in the direction sought with a large enough effect in the repeat runs; an effect the other way counts as inactive or inconclusive;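 note: CHO reporter cells with doxycycline-induced ROR-gamma expression; compound exposure lasted 16 hr before ATP read; % is set by controls: 0 for no effect and ±100 for the full control effect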); conditions: RORgamma reporter cell line viability counter screen; series mostly up to 92.2 µM; activity change, negative = cytotoxicity: at the top concentration
Outline: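 Cytotoxicity counter screen: intracellular ATP (CellTiter-Glo luminescence) measured in the doxycycline-induced CHO RORE-luciferase reporter line after 16 hr compound exposure at 37 C, 5% CO2.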

SMILES | activity change, negative = cytotoxicity
C=C(C)[C@H]1CC=C(C)C(=O)C1 | 4.55%
C=CC(C)(O)CCC=C(C)C (configuration not stated) | 2.46%
COS(C)(=O)=O | -9.08%

system: not listed separately; assay: qHTS assay for small molecule agonists of the antioxidant response element (ARE) signaling pathway measured by Nrf2-dependant transcriptional activity - cell viability counter screen (AID 720653; active = well fitted curve in the direction sought with a large enough effect in the repeat runs; an effect the other way counts as inactive or inconclusive; note: % is set by controls: 0 for no effect and ±100 for the full control effect); conditions: ARE-bla HepG2 viability, CellTiter-Glo ATP luminescence, 16 h; active compounds read low
Outline: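 ARE-bla HepG2 cells (2,000/well) rested 5 hrs at 37C/5% CO2, then exposed to compounds in DMSO for 16 hrs. Viability was read in the same wells as intracellular ATP by luminescence, 30 min at room temperature after reagent addition.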

SMILES | max response
C=C(C)[C@H]1CC=C(C)C(=O)C1 | -9.52% and 8.39%
C=CC(C)(O)CCC=C(C)C (configuration not stated) | 12.9% and 1.07%
COS(C)(=O)=O | -2.28%

system: not listed separately; assay: qHTS assay for cell viability of HEK293 cells (AID 743288); conditions: ATP luminescence (CellTiter-Glo), 18 h, active compounds read low; note: % is set by controls: 0 for no effect and ±100 for the full control effect; nearly all actives have a fitted effect of over 50% in size
Outline: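 Readout is luciferase-coupled ATP content (CellTiter-Glo luminescence, 30 min room temperature) as a measure of metabolically competent cells. Parental HEK293 cells were plated 5 h or more before compound addition, then treated 18 h at 37 C.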

SMILES | max response
C=C(C)[C@H]1CC=C(C)C(=O)C1 | -10.1% and -1.01%
C=CC(C)(O)CCC=C(C)C (configuration not stated) | 5.28% and -11.2%
COS(C)(=O)=O | 1.66%

system: not listed separately; assay: qHTS assay for cell viability of the p53RE-bla HCT-116 cell line (AID 743292); conditions: p53RE-bla HCT-116 viability, ATP luminescence, 16 h; series mostly up to 95 µM; activity change, negative = cytotoxicity: at the top concentration; note: % is set by controls: 0 for no effect and ±100 for the full control effect; nearly all actives have a fitted effect of over 55% in size
Outline: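 Readout: CellTiter-Glo luminescence after 30 min RT. Treatment: compounds in DMSO, 16 h, 37 C. Cells: CellSensor p53RE-bla HCT-116, 4,000/well, preincubated 5 h.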

SMILES | outcome | activity change, negative = cytotoxicity
C=C(C)[C@H]1CC=C(C)C(=O)C1 | inactive | –
C=CC(C)(O)CCC=C(C)C (configuration not stated) | inactive | –
COS(C)(=O)=O | – | -1.32%
